40 sequences from the supplement of paper PMC6555819 can be followed below.

For this test, the system named is LXRb:RXRa (NR concentration 270 nM, RXRa partner concentration 90 nM). In words: PBM binding z-score (relative to random genomic background probes); higher = stronger binding; sequences stand for … in GC…GCGATTGACAGCGTAGAATGAAGG
On the procedure:
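Protein-binding microarray (Agilent 4x180K custom design, double-stranded 60-nt probes: 5' GC cap, 34-nt variable region, 24-nt constant primer region; full probe sequence given). Purified or IVT nuclear receptor:RXRα heterodimers (3:1 NR:RXRα, mostly 270:90 nM) or homodimers were incubated for 1 h in PBS with 2% milk and no ligand, then detected with Alexa488 antibodies. Fluorescence from o1-orientation probes (~5 replicates averaged) was converted to z-scores against 500 random hg19 background probes. Variable regions are seed direct-repeat (DR0–DR5) sites, all their single-nucleotide variants and half-site ablations.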
On to TGTCAATGTTCAAAGGTAACGTAAGTATCCACAC, for which the PBM binding z-score is 0.772.
In turn, CGTCCAAGGTCAATGCTAGATCAGTGAAAGCATT yielded a PBM binding z-score of 3.56.
As for CCGAGTTGGTCAAGGTCACACACGCTATAGGTAC, the figure is 3.66.
The value for TCTAGTCGGTCAAAGGTCACACACTCGAAATGCG was 5.97; that for CCTACTGGGCCATTCAGAGGTCAATGATCATATG was 3.64.
As for CCTACTGGGCCGTTCAGAGGTCATTGATCATATG, the figure is 3.55.
As for TCGCCTAGGTCATGGGCCAGTATACCACGCGAAC, the PBM binding z-score worked out at 2.29.
As for CGAACTACGTCATCCAGGACAGTGAATACATTGA, the figure is -0.00555.
The value for AGAATGAGGTCAAGATCAGGGAAACAGAATACAT was 5.08; that for CGAACTAGGTCATTGACAGGACAATGAATAGTAA was 2.47.
The value for CGAACGAGGTCATGAGTTGATAGCAAATGCCGAT was 4.51.
For the sequence TATAAAGGGTCAAAGGCCAGAGTACGAATGTCGA, the PBM binding z-score was 5.24.
AATACAGGGTCACGAGGCCAGAGTAGGTACGAAT: the PBM binding z-score was determined as 4.97.
In turn, CCTACTGGGCCATTCAGAGGGCATTGATCATATG displayed a PBM binding z-score of -0.224.
With CGTCCAAGGTCGAAGGTCAGTGAAGAGATGACGG, the PBM binding z-score is 2.62.
The value for TTGCCTAGGTCATTGGGCCAGTATAGTACGCATC was 2.28; that for CCTTACGGGTCACGTGGTTATAGCACGACGAGCG was 3.48; that for AATACAGGGTGACTAGGCCAGAGTAGGTACGAAT was 0.204.
As for AGAATGAGGTCATACGTAGATCAGGGAAGAAAGT, the figure is 5.
As for TACCCTAGGTCATGGGCCAGTATACCACGCGAAC, the figure is 4.07; as for TCTAGTTGGTCTAAGGTCACACACTCGAAATGCG, 4.1; as for TCTTGTAGATCGATAGAGGTTAAGAAAGTGCGCT, 1.52.
AACGAAAGGTCGAAGGTGAGTATACCCACCCGAA showed a PBM binding z-score of 3.06.
As for AATACAGGGTCATCTTAGGCCAGAGTACGCACAG, the figure is 5.12.
The value for TAGCCTAAGTCATGCGGGCCAGTATAGTGTCGGC was -0.501.
For CACACTAGGTCACAGAGGTCAAAGTCCGTGCGTA, the PBM binding z-score came to 6.24.
The value for CAAACCAGGTCAAAGGTCAAAGTCGAGCCAACCA was 7.49; that for AGAATGAGGTTAAACGTAGATCAGGGAAGAAAGT was 2.42; that for CGAACTAGGTCAAGGACAGTAAATCTCCGCACGC was 1.45.
With TTACCAAGGTGAACGGTCGTTGATGCACGCCTTG, the PBM binding z-score was found to be 0.334.
As for GTTACAGGGTCAAGGCCAGAGTACGCGTATTGAT, the figure is 3.64; as for CGAACTAGGTCTAAGGACAGTGAAAGGCGACGTA, -0.844; as for TAGCCTAGGTTATGGGCCAGTATACCACGCGAAC, 0.13.
The sequence CGAACGAGGTCACCAGGACAGTGAAGAGGTTGGA came in with a PBM binding z-score of 4.94.
The value for GCTTACGGGTCCAAGGTTATAGCATGAATAGAAT was 0.855; that for AGTCAAAGTTCAGGACGACGTAACGTAAAGCACG was 1.67; that for CCTTACGGGTAACGAGGTTATAGCACGACGAGCG was 0.414.
The value for ATATGTAGTTTATCGGGTCATTCAGTTTGCGCAT was 2.94.
Sequence CGTCCAAGGTCAAGGTCAATGAAAGAGACTCGAA displayed a PBM binding z-score of 4.94.
As for CAAACTAGGTCAAGGTCTAAGTCGGTTTGTGCCA, the figure is 1.6.
